For 20 compounds, Potency results are on record in PubChem BioAssay (NCATS).

Structures are written as SMILES. Inconclusive results are not listed. Values without a mark were called inactive. Activity calls are given as the source filed them. Calls come from the whole dose curve; as a rule, active = well fitted curve in the direction sought with a large enough effect; inconclusive = small, poorly fitted or top-dose-only effect, or another doubt; inactive = no such curve, though single readings can be large; an effect the other way counts as inactive or inconclusive.

A short description of test [1]: qHTS of pediatric cancer cell lines to identify multiple opportunities for drug repurposing: Primary screen for NB1643 cells (AID 1347099). Note: nearly all actives have a fitted effect of over 50% in size. Note: potency is the fitted concentration of half-maximal effect. Put shortly:
(§1)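 Plated cells (500-1,000 per well, growth media) were allowed to settle for 5 hours, treated with compound dilutions for 48 hours, then lysed with CellTiter-Glo for 15 min at room temperature before luminescence reading.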
A general note: qHTS replaces the single test concentration by a dilution series.

Test [2] can be described thus: qHTS of pediatric cancer cell lines to identify multiple opportunities for drug repurposing: Primary screen for BT-12 cells (AID 1347101). Note: nearly all actives have a fitted effect of over 25% in size. Note: potency is the fitted concentration of half-maximal effect. The gist of the method: (§2)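 Cells (500-1,000/well) rested 5 h, then received compounds for 48 h; metabolically active cells were measured by CellTiter-Glo luminescence. Final concentrations spanned up to 46 µM (MIPE, 11-point) or 0.59 nM-46 µM (NPC, 8-point) in primary screens, 11-point in follow-ups.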

A short description of test [3]: qHTS of pediatric cancer cell lines to identify multiple opportunities for drug repurposing: Primary screen for Rh18 cells (AID 1347102). Note: nearly all actives have a fitted effect of over 65% in size. Note: potency is the fitted concentration of half-maximal effect. The gist of the method: (§3)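 Cells (500-1,000/well) in growth media were settled 5 h at 37 degrees C, then given compounds for 48 h. Viability was read as CellTiter-Glo luminescence. Primary runs used MIPE at 11 points (0.78 nM-46 µM) and NPC at 8 points (0.59 nM-46 µM); follow-ups used 11 points.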

The nature of test [4]: qHTS of pediatric cancer cell lines to identify multiple opportunities for drug repurposing: Primary screen for OHS-50 cells (AID 1347103). Note: nearly all actives have a fitted effect of over 40% in size. Note: potency is the fitted concentration of half-maximal effect. Put shortly:
as §2

The nature of test [5]: qHTS of pediatric cancer cell lines to identify multiple opportunities for drug repurposing: Primary screen for MG 63 (6-TG R) cells (AID 1347105). Note: nearly all actives have a fitted effect of over 50% in size. Note: potency is the fitted concentration of half-maximal effect. Put shortly: as §1
Test [6] is described as follows: qHTS of pediatric cancer cell lines to identify multiple opportunities for drug repurposing: Primary screen for control Hh wild type fibroblast cells (AID 1347106).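 Note: series mostly up to about 46 µM; a drop in luminescence marks cytotoxicity and a rise apparent proliferation; nearly all actives have a fitted effect of over 55% in size.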 Put shortly:
as §3

Test [7] is described as follows: qHTS of pediatric cancer cell lines to identify multiple opportunities for drug repurposing: Primary screen for Rh30 cells (AID 1347107). Note: nearly all actives have a fitted effect of over 75% in size. Note: potency is the fitted concentration of half-maximal effect. Put shortly: as §3
Test [8] is described as follows: qHTS of pediatric cancer cell lines to identify multiple opportunities for drug repurposing: Primary screen for Rh41 cells (AID 1347108). Note: nearly all actives have a fitted effect of over 70% in size. Note: potency is the fitted concentration of half-maximal effect. The gist of the method:
as §1

A short description of test [9]: qHTS of pediatric cancer cell lines to identify multiple opportunities for drug repurposing: Primary screen for RD cells (AID 1347104). Note: nearly all actives have a fitted effect of over 55% in size. Note: potency is the fitted concentration of half-maximal effect. The gist of the method: as §1

In the case of `Cc1ccc2c(=O)c3cccc(CC(=O)O)c3oc2c1C`, the Potency is 14.8 µM (active) in test [1], 23.5 µM (active) in test [5] and 23.5 µM (active) in [8]. Besides, the Potency entry in test [2], in test [3], in test [4], in test [6] and in test [7] was “inactive” in each case.

Regarding `CNc1nc(Nc2ccc(C(=O)N3CCOCC3)cc2OC)ncc1Cl`, the Potency in test [1] was 4.69 µM (active). Further, the Potency entry in test [2], in test [3], in test [9], in [6] and in test [8] was “inactive” each time.

`Cc1cc(-c2ncc(CC(=O)Nc3ccc(-c4cnccn4)cn3)cc2C)ccn1`: the Potency in test [1] is 16.6 µM (active); in test [2], 6.85 µM (active); in test [4] it was 5.44 µM (active). Moreover, the Potency result in test [3], in test [5] and in test [8] was “inactive” in each case.

For `CN1CC(=O)NC1=NC(=O)Nc1cccc(Cl)c1`, the Potency in [1] is 4.69 µM (active). Further, the Potency result in test [3], in [9], in test [5] and in test [6] was “inactive” throughout.

For `Cc1nc(NC(=O)N2CCC[C@@H]2C(N)=O)sc1-c1csc(C(C)(C)C)n1`, the Potency in test [1] was 5.9 µM (active); in [3] it was 7.43 µM (active); in test [4], 1.72 µM (active); in test [9], 1.66 µM (active); in [5], 5.9 µM (active); in [7], 14.8 µM (active). Moreover, the Potency in test [8] is 11.8 µM (active).

Turning to `Cc1[nH]c(C=C2C(=O)Nc3ccc(S(=O)(=O)N(C)c4cccc(Cl)c4)cc32)c(C)c1C(=O)N1CCN(C)CC1`, the Potency in test [1] was 18.7 µM (active); in test [2], 17.2 µM (active); in test [3], 23.5 µM (active); in [4], 19.3 µM (active); in [9], 29.6 µM (active). In [6], the Potency entry is “inactive”.

In the case of `CN1CCN(c2ncc(-c3cc(Cl)cc(Cl)c3Cl)c(N)n2)CC1`, the Potency is 16.6 µM (active) in [1], 4.32 µM (active) in test [2] and 3.85 µM (active) in [4]. The Potency result in [5], in test [6], in test [7] and in [8] was “inactive” in each case.

For the compound `CCN1CCN(c2ccc(Nc3cc(N(C)C(=O)Nc4c(Cl)c(OC)cc(OC)c4Cl)ncn3)cc2)CC1`, the Potency entry in [1], in [2], in test [5], in test [6] and in [8] was “inactive” in each case.

On to `CCNC(=O)Nc1ccc(Oc2ncnc(N)c2C=NOC)cc1Cl`, for which the Potency entry in test [1], in test [2], in test [3], in test [4], in test [9] and in test [5] was “inactive” throughout. Moreover, the Potency result in test [8] is “inactive”.

Turning to `COc1ccnc(CS(=O)c2nc3ccc(OC(F)F)cc3[nH]2)c1OC` (centres undefined), the Potency result in test [1], in [2], in test [3], in test [4], in [5] and in [6] was “inactive” each time. The Potency result in test [7] and in [8] was “inactive” each time.

On to `CC[C@@H]([C@H](C)O)n1ncn(-c2ccc(N3CCN(c4ccc(OCC5CO[C@@](Cn6cncn6)(c6ccc(F)cc6F)C5)cc4)CC3)cc2)c1=O` (some centres undefined), for which the Potency was 23.5 µM (active) in test [1], 21.7 µM (active) in test [2], 21.7 µM (active) in test [4] and 20.9 µM (active) in test [9]. For the same compound, the Potency entry in test [5] and in [6] was “inactive” each time.

Consider `CC(C)C[C@H](NC(=O)c1cc2ccccc2s1)C(=O)N1CCN(C(=O)[C@H](CO)NS(=O)(=O)c2ccc(Cl)cc2Cl)CC1`, for which the Potency is 23.5 µM (active) in [1], 0.001 µM (active) in test [2], 21.7 µM (active) in [4] and 29.6 µM (active) in test [9]. In addition, in [6], the Potency result was “inactive”.

On to `CCCCC(C)(C)[C@H](O)C=C[C@H]1[C@H](O)CC(=O)[C@H]1CC=CCCCC(=O)O`, for which the Potency entry in [1], in test [3], in [4], in [5] and in test [6] was “inactive” in each case.

With `CNC(=O)c1ccc2c(C(=Nc3cccc(CN(C)C)c3)c3ccccc3)c(O)[nH]c2c1`, the Potency is 16.6 µM (active) in test [1] and 13.7 µM (active) in test [4]. Further, the Potency entry in [2], in test [3], in test [5], in test [6] and in test [7] was “inactive” each time.

As for `CC(C)Oc1cc(Nc2nc(N[C@@H](C)c3ccc(F)cn3)ncc2Cl)[nH]n1`, the Potency in [1] is 1.48 µM (active); in test [3], 5.26 µM (active); in test [4] it was 21.7 µM (active); in [9], 13.2 µM (active); in test [5], 5.9 µM (active); in test [8], 5.26 µM (active). Moreover, in [6], the Potency result was “inactive”.

Take `C[C@@H]1[C@H](O)[C@@H](C)C=CC=CC=CC=CC=CC=CC=C[C@H](O[C@@H]2O[C@H](C)[C@H](O)[C@H](N)[C@@H]2O)C[C@@H]2O[C@](O)(C[C@@H](O)C[C@@H](O)[C@H](O)CC[C@@H](O)C[C@@H](O)CC(=O)O[C@H]1C)C[C@H](O)[C@@H]2C(=O)O`: the Potency was 0.166 µM (active) in test [1], 0.743 µM (active) in [9] and 0.418 µM (active) in [7]. Besides, the Potency entry in test [3], in test [4], in test [5] and in test [6] was “inactive” in each case.

With `CN1c2ccccc2C(=O)N2CCc3c([nH]c4ccccc34)C21` (centres undefined), the Potency in test [1] is 13.2 µM (active). The Potency entry in [2], in test [3], in [4], in test [5], in test [6] and in test [7] was “inactive” throughout. Also, the Potency result in [8] was “inactive”.

As to `C[C@H](CCC(=O)O)[C@H]1CC[C@H]2[C@H]3[C@@H](CC[C@]12C)[C@@]1(C)CC[C@@H](O)C[C@H]1C[C@@H]3O`, the Potency result in test [1], in [2], in [3], in test [4] and in test [6] was “inactive” throughout.

On to `CN(C)CCN(Cc1ccc(Cl)cc1)c1ccccn1`, for which the Potency in test [1] is 14.8 µM (active). Moreover, the Potency entry in [2], in [3], in test [5], in test [6] and in test [7] was “inactive” in each case.

With `CCCCN(CCCC)CC(O)c1cc(Cl)cc2c1-c1ccc(Cl)cc1C2=Cc1ccc(Cl)cc1` (centres undefined), the Potency entry in test [1], in test [2], in test [3], in test [4], in [5] and in [6] was “inactive” in each case. Further, the Potency entry in test [7] and in test [8] was “inactive” in each case.
